Shiga toxin inh = blocks Shiga toxin action in Vero cells | Vero cells, Shiga toxin protein synthesis inhibition reporter | inhibition, % at 38.7 µM | 9.2% of 290,000 active | AID 2315; in the data active = inhibition mostly above about 28%, no sharp cut-off; inactive = mostly below about 43%; also: 0% is about no effect
CHX counter = counter-screen for Shiga toxin inhibitors: cycloheximide protein synthesis inhibition; 12% of 300,000 active; cell reporter, cycloheximide protein synthesis inhibition counterscreen; max response, %; in the data active = max response mostly above about 13%, no sharp cut-off; inactive = mostly below about 14%; also: read at 38.3 µM for the half of the compounds with a filed dose; 0% is about no effect
Sm TGR block = S. mansoni TGR enzyme inhibition. Q962Y6. purified TGR, DTNB reduction, TNB absorbance 405 nm. Potency, µM (highest dose often 114 µM), without a hit: at the top dose activity change, negative = inhibition, actives largely listed as inhibitors. 3% of 360,000 active. AID 485364; active = well fitted inhibition curve with a large enough effect; inconclusive = small, poorly fitted or top-dose-only effect; inactive = no such curve, though single readings can be large or run the other way; also: potency is read from the fitted curve at half-maximal effect; % is scaled to controls: 0 for no effect and ±100 for the full control effect; nearly all actives have a fitted effect of over 60% in size
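TGR 20 nM + NADPH 100 uM (dispensed conc.), cpd preinc 15 min RT; start with NADPH (500 uM addition) then DTNB (15 mM addition). Kinetic TNB absorbance, 405 nm filter. Four-parameter Hill fit across titration.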
FMDV inh = antivirals against foot and mouth disease virus; FMDV antiviral cell-based qHTS; Potency, µM (highest dose often 57.9 µM), for the others: at the top dose activity change, negative = inhibition, most hits filed as inhibitors; 1.2% of 410,000 active; AID 1159524; calls by dose curve; tested in HEK293T cells; also: read-out not given here; potency is read from the fitted curve at half-maximal effect; % is scaled to controls: 0 for no effect and ±100 for the full control effect; nearly all actives have a fitted effect of over 45% in size
* marks the source's active call; other numbers are inactive results; ? = inconclusive; . = not tested or not shown. Shown are actives, neighbours in structure and some others; about 12% of the full set was active somewhere.

SMILES | Shiga toxin inh | CHX counter | Sm TGR block | FMDV inh
C=CCc1cccc2cc(-c3nc4ccc(C(=O)O)cc4[nH]3)c(=O)oc12 | . | . | 3.4% | 15.8µM*
O=C1CC(N2CCSCC2)C(=O)N1c1cccc(Br)c1 (stereo not given) | -9.8 | -2.4 | 44.7µM* | 8.4%
CCCCn1c(=O)c2oc3ccccc3c2n(Cc2ccc(OC)cc2)c1=O | . | . | 6.0% | -9.3%
Cc1c(CN2CCCC(C)C2)c(O)n(CCO)c(=O)c1C#N (stereo not given) | -13.2 | -4.5 | -0.2% | 1.0%
CN1CCCN(Cc2nc(-c3ccc(Cl)cc3)no2)CC1 | 35.2 | 29.1* | 17.8µM* | -24.9%
CCOC(=O)C1CCCN(C(=O)c2ccc(CS(=O)(=O)Cc3ccccc3C)o2)C1 (stereo not given) | -13.9 | -1.1 | 28.2µM* | -22.8%
CCOC(=O)[C@]12Cc3cc(OC)ccc3[C@H]1N(C1CCCCC1)C(=O)c1cc(OC)ccc12 | . | . | . | 12.6µM*
COC12C(COC(N)=O)C3=C(C(=O)C(C)=C(N)C3=O)N1CC1C2N1C (stereo not given) | 1.5 | -0.9 | 12.6µM* | -10.0%
COc1ccc2[nH]c(=O)c(CNc3ccccc3)cc2c1 | 73.0* | 43.4* | ? | 9.1%
O=[N+]([O-])c1ccc(N=NNc2ccccc2)cc1 | 184.6* | 63.5* | ? | 29.9%
CCOC(=O)C(C(C)=O)c1c(Br)c(O)c(O)c2c(C(=O)c3ccc(C)cc3)coc12 (stereo not given) | 34.4 | 18.9* | 4.47µM* | -29.1%
COc1ccc(S(=O)(=O)Nc2cc(SCC(=O)O)c(O)c3ccccc23)cc1 | -8.5 | 1.5 | 3.55µM* | -48.8%
CCc1ccccc1NC(=O)c1ccc2c(O)c(S(=O)(=O)c3ccccc3)c(=O)[nH]c2c1 | . | . | 3.5% | 8.8%
O=C(CN1CCCN(S(=O)(=O)c2ccc(F)cc2)CC1)Nc1cccc(F)c1 | -3.1 | -3.7 | 39.8µM* | -4.0%
O=C1NN=C(c2ccccc2)CC1c1c[nH]c2ccccc12 (stereo not given) | 52.3 | 24.5* | -3.9% | 6.7%
CSc1nsc(SC)c1C(=O)NC(=O)Nc1cccnc1 | -1.8 | 1.1 | 7.9% | -1.9%
Cc1ccc(-c2noc(CN3C(C)CCCC3C)n2)cc1 (stereo not given) | -0.5 | 22.4* | ? | 13.6%
CN(C)c1ccc(/C=N/O)cc1 | 50.9 | 14.9 | -18.7% | 27.1%
Cc1ccc(-n2nc(C)c3c(C)c(CCC(=O)NCc4ccc(Cl)cc4)c(C)nc32)cc1 | . | . | 2.4% | -23.8%
O=C(Nc1nc(-c2ccco2)c(-c2ccco2)s1)C1CCC1 | 12.2 | 1.7 | ? | 0.0%
COc1cccc(C2=CC(c3cc(OC)ccc3OC)n3nnnc3N2)c1 (stereo not given) | -4.5 | 14.6 | ? | -39.7%
COC(=O)c1ccc(Oc2ccc(C(F)(F)F)cn2)cc1 | 45.2* | 27.7* | 0.4% | 6.7%
CC(C)CN1CC[C@@]2(CCCN(C(=O)c3cnccn3)C2)C1 | . | . | . | 1.4%
O=C1NN(c2ccccc2)C(=O)/C1=C/c1cccs1 | -13.1 | -1.3 | -14.7% | .
CCC1CCCCN1C(=O)CSc1n[nH]c(-c2ccccc2)n1 (stereo not given) | . | . | 4.2% | 14.5%
SMILES | Shiga toxin inh | CHX counter | Sm TGR block | FMDV inh
O=C(NCCC1=CCCCC1)c1cnc2n(c1=O)CCS2 | 40.8* | 41.2* | 4.8% | 61.0%
CC(C)(C)C(=O)Nc1nnc(COc2ccc(Cl)cc2)s1 | 38.5* | 25.1* | 6.8% | 20.7%
COc1ccc(OC)c(CNS(=O)(=O)c2ccc(-c3cc(C(F)(F)F)on3)s2)c1 | . | . | 9.0% | 0.0%
CCCCC(=O)Nc1ccc(C(=O)NNC(=O)c2ccc(C)c(Br)c2)cc1 | -2.2 | 0.6 | -4.7% | -10.6%
C=C(C)c1cccc(C(C)(C)NC(=O)Nc2ccc(C)cn2)c1 | 63.5* | 21.2* | -0.3% | -21.2%
N/C(=N\OC(=O)c1ccc(Br)o1)c1cccnc1 | 102.5* | 35.5* | -6.1% | 0.0%
c1cncc(-c2noc(CC3CCCCC3)n2)c1 | 54.5* | 41.1* | 4.7% | 45.6%
N#Cc1c(/N=C/c2cccs2)sc2c1CCC2 | 12.3 | 6.5 | -17.6% | 39.9%
Cc1ccc(NC(=O)CN2CCCC2)cc1 | . | 2.5 | -9.7% | -8.6%
CC1CCc2onc(C(=O)N3CCN(c4ccc(Cl)cc4)CC3)c2C1 (stereo not given) | . | . | 5.7% | -25.2%
Cc1nc2nc(C)c(NS(=O)(=O)c3ccc(F)cc3)c(=O)n2[nH]1 | . | . | 4.4% | -10.9%
O=C(NCCC1=CCCCC1)C(=O)c1c[nH]c2ccccc12 | 49.0* | 26.1* | 2.1% | 20.0%
Cc1c(C(C)(C)O)[nH]c2ccc(C(F)(F)F)cc12 | 16.8 | 8.6* | 14.1% | 1.6%
COc1cccc(NC(=O)Cn2c(=O)n(-c3ccc(C)cc3)c(=O)c3ccccc32)c1 | . | . | 0.6% | -10.8%
O=C(C1=C(O)C(=O)N(c2nccs2)C1c1ccccc1)c1cc2ccccc2o1 (stereo not given) | 58.7* | 44.3* | 10µM* | -17.7%
c1ccc(-c2ccc(-c3[nH]ncc3CN3CCC(N4CCSCC4)CC3)cc2)cc1 | 48.4* | 7.3* | -1.7% | 18.0%
COc1ccc(C(=O)Nc2ccccc2C(=O)OCc2cc(=O)n3nc(C4CC4)sc3n2)cc1 | . | . | -2.5% | 14.1%
COc1cccc(N2CCN(C(=O)C3CCN(S(=O)(=O)c4cn(C)cn4)CC3)CC2)c1 | . | . | 23.2% | -10.9%
O=C(N/N=C/c1cccnc1)c1sc2ccccc2c1Cl | 17.4 | 21.0* | -4.8% | 25.7%
O=C(Cn1c(=O)oc2cc(S(=O)(=O)NC3CCCC3)ccc21)Nc1ccc(F)c(F)c1 | . | . | 1.4% | 30.8%
COc1ccccc1CNC(=O)CSc1nc2nc(C)c(Cc3ccccc3C)c(C)n2n1 | . | . | -0.9% | -27.8%
Cc1ccc(CNC(=O)CCC2CCCN(Cc3cccc4cccnc34)C2)o1 (stereo not given) | -5.7 | 4.6 | ? | -2.8%
COc1ccc(C2=NCCn3nc4cc([N+](=O)[O-])ccc4c32)cc1 | . | . | 25.1µM* | 8.9%
COc1ccc(/C=C\C(=O)CC(O)(c2ccccc2)C(F)(F)F)cc1 (stereo not given) | -20.8 | 7.4 | -12.2% | 20µM*
C=CCOc1c(OC)cc(/C=N/Nc2cccc(C(=O)O)c2)c(Br)c1Br | 187.2* | 49.9* | 56.2µM* | 11.4%
SMILES | Shiga toxin inh | CHX counter | Sm TGR block | FMDV inh
Fc1ccc(C[n+]2c(-c3ccccc3)cc(-c3ccccc3)cc2-c2ccccc2)cc1 | . | . | -4.1% | 0.0%
O=C(NCc1cccs1)c1ccc(CSc2nc3ccncc3n2Cc2ccccc2F)cc1 | . | . | 4.4% | 22.8%
O=C1/C(=C/c2cccs2)Cc2ccccc21 | 157.0* | 36.0* | -0.7% | 34.4%
CCCCSc1nnc(-c2ccc(C)cc2)n1C | 103.5* | 40.0* | 10.9% | 15.1%
COc1cc(OC)c(-c2nc(-c3ccncc3)no2)cc1OC | -6.8 | 9.1 | -18.5% | -8.4%
COc1ccc(CN2CCNCC2)cc1 | -6.5 | -0.6 | 50.1µM* | -4.5%
CCc1ccccc1N(CC)C(=O)c1c(C)oc2ncn(C)c(=O)c12 | . | . | -0.3% | 7.1%
COc1cc(C(c2c(C)[nH][nH]c2=O)c2c(C)[nH][nH]c2=O)ccc1OC(=O)c1cccc([N+](=O)[O-])c1 | -11.6 | -1.2 | 23.8% | -7.3%
CCOC(=O)C1CCCN(C(=O)c2ccc(-c3ccc([N+](=O)[O-])cc3)o2)C1 (stereo not given) | . | . | 6.31µM* | ?
COc1ccc(OC(=O)C(C)N2C(=O)c3ccccc3C2=O)cc1 (stereo not given) | . | -1.8 | ? | 5.4%
Cc1nc2ccc(C(=O)OCc3nnc(-c4ccccc4)o3)cc2nc1C | -8.8 | 10.3* | -17.0% | -17.6%
